In PubChem BioAssay AID1209 (Sanford-Burnham Center for Chemical Genomics, 2008):
Screen size: about 190,000 compounds; about 810 (0.43%) were called active. No stated cut-off is given here; in the data, active means inhibition above about 50%; inactive means the rest. The entries come from a sample that favours actives as a whole.

These compounds were tested against Mannose-6-phosphate isomerase (Homo sapiens) (UniProt P34949) (assay: inhibitors of human PMI, primary screen, biochemical, fluorescence intensity, coupled assay (AID 1209;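 further: plate controls were DMSO vehicle for no effect and wells lacking substrate for full effect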)). Details: purified PMI enzyme, at 20 µM, active compounds read high.
Chain of Mannose-6-phosphate isomerase (Homo sapiens) (P34949 whole entry, looked up): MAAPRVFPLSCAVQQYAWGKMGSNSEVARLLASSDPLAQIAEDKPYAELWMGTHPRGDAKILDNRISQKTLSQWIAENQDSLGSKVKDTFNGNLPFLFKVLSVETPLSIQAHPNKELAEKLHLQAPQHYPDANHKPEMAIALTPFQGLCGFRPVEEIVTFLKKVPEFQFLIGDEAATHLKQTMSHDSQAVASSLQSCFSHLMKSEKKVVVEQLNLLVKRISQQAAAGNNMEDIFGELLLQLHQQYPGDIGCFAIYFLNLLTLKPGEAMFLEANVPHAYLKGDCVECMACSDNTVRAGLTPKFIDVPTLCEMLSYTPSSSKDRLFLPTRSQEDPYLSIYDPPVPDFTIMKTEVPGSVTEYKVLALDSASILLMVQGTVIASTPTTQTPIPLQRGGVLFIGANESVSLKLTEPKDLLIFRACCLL

inhibition, active:
c1ccc(N2CCN(c3c4c(nc5ncnn35)CCC4)CC2)cc1 68.8%
CCOC(=O)c1cnc2c(ccc3ccccc32)c1NCCO 103%
Cc1nnc(N/N=C\c2ccc(-c3ccccc3[N+](=O)[O-])o2)n1N 57.8%
O=C(NCC1CC1)c1ccc(Nc2nc3ccc(Br)cc3[nH]2)cc1 84%
CCOC(=O)Cc1csc(-n2sc3ccccc3c2=O)n1 98.9%
CC(C)(C)C1=Nn2c(nnc2-c2n[nH]c3c2CCC3)SC1 75.8%
O=C(NCC1CCCO1)C1CC1(c1ccccc1)c1ccccc1 (centres undefined) 108%
O=C1Nc2ccccc2C12Nc1ccccc1S2 (centres undefined) 58.7%
O=C(O)CNC(=O)CC1S/C(=N/N=C2\CSC(=O)N2)NC1=O (centres undefined) 59.9%
Oc1cc(-c2ccccc2)c2ccccc2c1 82.6%
CCc1ccc(S(=O)(=O)/N=C2/C=C(Sc3ncn[nH]3)C(=O)c3ccccc32)cc1 98.8%
O=[N+]([O-])c1c(NCCO)cc(N2CCC3(CC2)OCCO3)c2nonc12 60.3%
Cc1cc(C)c2nc3s/c(=C/c4ccccc4)c(=O)n3c2c1 57.6%
COc1cccc(CNc2ccc(N3CCC(C)CC3)cc2)c1OC 67.3%
CN1CCc2cccc3c2[C@@H]1Cc1ccc(O)c(O)c1-3 64.3%
CCOC(=O)C(Nc1ccc2ccccc2c1)C(=O)OCC 60.3%
Oc1ccc2ccccc2c1C=NC12CN3CCN(CN(C3)C1)C2 67.7%
CCCCCc1nc2c(=O)[nH]c3ccccc3c2o1 102%
CCOC(=O)c1sc(NC(=O)c2cc(-c3ccccc3)nc3ccccc23)c(C#N)c1C 79%
FC(F)(F)c1ccc2c(c1)n(Cc1ccccc1)c1[n+]2CCCCC1 63.9%

inhibition, inactive:
CCOC(=O)c1cc(C(C)=O)c(=O)[nH]c1C 2.7%
COc1cccc(CNc2ccc(S(N)(=O)=O)cc2)c1OC 6.1%
CCSc1nnc(N)s1 -0.6%
O=c1c2ccccc2c2ccccc2c(=O)n1-c1ccccc1 3.9%
Cc1ccc(C(=O)N/N=C\c2ccccc2[N+](=O)[O-])cn1 -13.1%
O=C(Nc1nc(-c2ccccn2)cs1)C1COc2ccccc2O1 (centres undefined) -2.1%
CCOC(=O)c1c(N)sc(C(=O)Nc2ccccc2F)c1C 11.6%
O=C(CCNc1ccc(Br)cc1)c1cccc([N+](=O)[O-])c1 36%
Cc1nn(C)cc1C(=O)Nc1cc(Oc2ccc(Cl)cc2)cc([N+](=O)[O-])c1 -2.9%
O=C(CSc1ncnc2c1oc1ccccc12)OCc1ccccc1 22.9%
Cc1nc2ccccc2c(=O)n1/N=C/c1cn(-c2ccccc2)nc1-c1cccs1 -10.8%
COc1cccc(NC(=S)N2CCN(c3ccccn3)CC2)c1 12.3%
Cc1cccc(N2CC(O)(c3cccs3)[N+]3=C2CCCC3)c1 (centres undefined) -8.7%
Cc1ccccc1-c1nnc(NC(=O)c2cc3ccccc3oc2=O)s1 -1.2%
C=CCn1c(COc2ccc3c(c2)CCCC3)nnc1SCC(=O)Nc1cccc(SC)c1 15%
Cc1ccc(C(=O)OCC(=O)Nc2sc3c(c2C#N)CCCC3)cc1NC(=O)c1ccco1 1.3%
O=C(Nc1ccc(N2CCCCCC2)cc1)c1ccccc1Cl 21.5%
Cc1cccc(C=Nc2ccc3c4c(cccc24)CC3)c1O 44.8%
CC(C)c1ccc(C2CC(=O)N3CN(C)CSC3=C2C#N)cc1 (centres undefined) 40.6%
Oc1ccccc1C1=Nc2ncnn2C(c2ccccc2)C1 (centres undefined) -40.5%
COC(=O)Cc1cc(=O)n(-c2ccccc2)[nH]1 11%
CCOC(=O)c1sc(NC(=O)CSc2nnc(Cc3ccccc3)o2)c(C(=O)OCC)c1C 4.9%
CCN1/C(=C/c2cc[n+](C)cc2)C=Cc2cc(C)ccc21 46.3%
C/C=C(\C)C(=O)NCCN1C2=NC[C@H](C(C)C)N2C[C@H]1Cc1ccc(O)cc1 1.5%
Cc1ccc(NS(=O)(=O)c2cc(NC(=O)c3ccc4c(c3)NC(=O)CS4)ccc2C)c(C)c1 41.1%
Cc1cccc(C)c1NC(=O)C1c2cccc[n+]2CC(=O)N1Cc1cccs1 (centres undefined) -7.5%
O=C(COc1cccc2cccnc12)Nc1ccccc1 -7.8%
CCN=C(NS(=O)(=O)c1ccc(Br)cc1)c1ccc(Cl)cc1 10.4%
CCO[C@H]1OC(C(=O)N2CCN(Cc3ccc4c(c3)OCO4)CC2)=C[C@@H](c2ccccc2)[C@@H]1CCCO 7.5%
COC(=O)C1Sc2[nH]c(=O)sc2C2c3ccccc3OC(=O)C12 (centres undefined) 10.6%
CC1(C)CC(=O)c2c(oc3cc(O)c(O)cc23)C1 47.6%
COc1ccccc1OCC(=O)Nc1ccc(O)cc1C(=O)O -4%
Cc1ccc(Nc2cc(-n3nc(C)cc3C)ncn2)c(C)c1 -0.1%
CCN(CC)c1ccc(/C=C2\NC(=O)NC2=O)cc1 9.7%
COCCN(CCOC)c1nc(N)c2c(N)nc3c(c2c1C#N)CC(=O)N3Cc1ccc(Cl)cc1 20.6%
N#Cc1cccc2cnccc12 9%
O=C(/C(=N/N=C/c1ccc(O)c(O)c1)c1ccccc1)c1ccccc1 30.7%
Cc1cc(C)n(CC(=O)N/N=C/c2ccc3c(c2)OCO3)n1 12.1%
CC(=O)NC1C(=O)N=C(SCC(=O)NC2CCCCC2)NC1=O (centres undefined) -8.4%
CCOc1ccc(-c2[nH]nc3c2C(c2ccc(O)cc2)C(C#N)=C(N)O3)cc1 (centres undefined) 27.8%
Cc1cc(-c2ccco2)n(CC(=O)NCc2ccco2)n1 -9.3%
CCC(NC(C)C)C(O)c1ccc(O)c2[nH]c(=O)ccc12 (centres undefined) 4.3%
Cc1ccc2nc(N(CCCN(C)C)C(=O)COc3ccc(Cl)cc3)sc2c1 -9.9%
CCOC(=O)Cc1csc(NC(=O)Nc2cccc(Cl)c2)n1 -0.4%
COc1ccc2c(c1)-c1nc(NC(=O)c3ccco3)sc1CC2 23.9%
CC(C)(Cc1ccc(O)cc1)NC(=O)CC(=O)N=Nc1c(O)[nH]c2ccc(Br)cc12 1.3%
CCOC(=O)CSc1nc2ccccc2c(=O)n1CC1COc2ccccc2O1 (centres undefined) -3.8%
O=C(Nc1ccccc1OC(F)F)c1ccccc1 10.6%
NC(=O)COC(=O)c1c2c(nc3ccccc13)CCCC2 -8.6%
CN(C)c1cccc(C(=O)OCC(=O)Nc2nccs2)c1 -1.5%
O=C(NNC(=O)c1cc(OCC(F)(F)F)ccc1OCC(F)(F)F)c1ccc(Cl)c(Cl)c1 16.5%
Cc1c(C(=O)N2CCN(c3ccc(C(F)(F)F)cn3)CC2)oc2ccccc12 13.3%
COc1ccc(/C=N/NC(=O)c2nn(-c3ccc(C)c(C)c3)c(=O)c3ccccc23)cc1 13.2%
COC(=O)c1sc2nc3c(cc2c1N)CCCC3 14.2%
COc1ccccc1NS(=O)(=O)c1cc(NC(=O)Nc2cccc(C)c2)ccc1N1CCCCC1 0.3%
CC(=O)Nc1nonc1NC(C)=O 5.4%
O=C(NC1CCCC1)c1ccc(CS(=O)(=O)c2ccc(Br)cc2)o1 -7%
Cc1cc(OCC(=O)NCc2ccncc2)ccc1Cl 1%
CCC(C)(C)NC(=O)C(OC(=O)c1ccco1)c1ccccc1OC (centres undefined) 14.2%
CCOc1ncccc1C(=O)Nc1nc(SC)ns1 -7%
CCOc1cc(S(=O)(=O)N2CCCC2)ccc1Cl -1.7%
CN(C)S(=O)(=O)c1cccc(N2C(=O)CC3(CCCCC3)CC2=O)c1 2%
O=C(Nc1ccc(N2CCN(c3ccccc3)CC2)c(F)c1)C1CC1 -5.7%
O=S(=O)(Nc1cccnc1)c1ccc(Cl)c(C(F)(F)F)c1 6%
COCc1cc(CN2CCCC2)c(O)c2ncccc12 41%
COc1ccccc1NS(=O)(=O)c1cc(NC(=O)c2ccc(=O)[nH]c2)ccc1N1CCOCC1 0.7%
COC(=O)c1ccc(Sc2ccc(F)cc2)c(N)c1 11.4%
COC(=O)c1c(C(=O)OC)c2cc(C(=O)c3ccccc3)ccn2c1Cl -15.3%
CNC(=S)Nc1ccc(OC)c(OC)c1 7.4%
Cc1ccc(OCC(=O)NCc2ccccc2)c([N+](=O)[O-])n1 20.4%
CCn1c(COc2ccccc2OC)nnc1SCC#N 5.9%
Cc1cccc(C)c1NC(=O)CSc1nnc([C@H](C)NC(=O)OC(C)(C)C)o1 -1.6%
COc1nc(N2CCCCCC2)nc(N2CCCCCC2)n1 2.3%
COc1cccc(NC(=O)Nc2ccc3nsnc3c2)c1 1.7%
NC(=O)c1ccsc1NC(=O)CSc1nnc(Nc2ccccc2)s1 0.1%
COc1ccc(Cn2c(-c3ccc(Br)cc3)c[n+]3ccccc23)cc1 -1.6%
O=C(O)CCn1cc(/C=C2\SC(=S)NC2=O)c(-c2ccccc2)n1 -4.7%
O=C(Cc1c[nH]c2ccccc12)N1CCN(c2ccccc2)CC1 -10.2%
CCOC(=O)NC1(NCC(C)C)Oc2ccccc2O1 42.4%
